The text below walks through data of PubChem BioAssay.

The target in one test is Tumor necrosis factor receptor superfamily member 10B (Homo sapiens) (UniProt O14763). Nature of the test: caspase-8 TRAIL sensitization, hit retest, confirmation, cell-based, NB7+caspase-8, with/without TRAIL, luminescence panel (AID 651596). The note with it: NB7 neuroblastoma + caspase-8, TRAIL sensitization, luminescence viability, with TRAIL, mean of runs, at 10 µM, stronger effect = higher value.
Tumor necrosis factor receptor superfamily member 10B (Homo sapiens), sequence (O14763 whole entry, looked up): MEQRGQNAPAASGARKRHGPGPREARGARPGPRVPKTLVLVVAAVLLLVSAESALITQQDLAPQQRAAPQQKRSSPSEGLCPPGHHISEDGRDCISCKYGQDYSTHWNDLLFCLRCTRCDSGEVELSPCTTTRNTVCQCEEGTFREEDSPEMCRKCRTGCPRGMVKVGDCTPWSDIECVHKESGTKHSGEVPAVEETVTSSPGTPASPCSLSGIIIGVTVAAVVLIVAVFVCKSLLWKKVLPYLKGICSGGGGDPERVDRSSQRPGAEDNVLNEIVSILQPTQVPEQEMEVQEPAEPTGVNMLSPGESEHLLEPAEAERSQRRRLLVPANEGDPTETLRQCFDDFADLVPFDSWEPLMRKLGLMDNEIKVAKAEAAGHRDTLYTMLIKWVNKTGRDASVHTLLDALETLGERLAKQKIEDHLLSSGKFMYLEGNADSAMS
As to `N#CC(C#N)=C1SC(=Nc2ccccc2)C(=Nc2ccccc2)N1c1ccccc1`, the activity was 92.6%.
On the same count and under the same terms, the same measure for `O=C(Nc1ccc2ccccc2c1)c1ccccc1O`: 64.2%; for `COc1cc(NC(=O)Cn2ncc(Cl)c(Cl)c2=O)c(C)cc1[N+](=O)[O-]`: 99.2%; for `CC(C)C[C@@H](CN1CCCC1CN1C(=S)NC[C@@H]1Cc1ccc(O)cc1)N1C[C@H](Cc2ccc(O)cc2)N(CC2CCCCCC2)C1=S` (some centres not stated): 18.3%.
Consider `Cc1nn(-c2ccccc2)c(Cl)c1C(=O)N1CCN(c2ncnc3c2cnn3-c2ccccc2)CC1`, for which the activity came to 82%.
Same read-out and setting: the value for `CCOc1ccccc1NC(=O)c1nc(S(=O)(=O)Cc2ccccc2)ncc1Cl` was 79.4%.

Tested on in the next test: not listed separately; in the data active means activity above about 50%; inactive means the rest
The description is as above. The settings on record: NB7 neuroblastoma + caspase-8, without TRAIL, luminescence viability, without TRAIL, mean of runs, at 10 µM.
Turning to `N#CC(C#N)=C1SC(=Nc2ccccc2)C(=Nc2ccccc2)N1c1ccccc1`, the activity stood at 83.6%.
The same measure, in the same setting: the same measure for `O=C(Nc1ccc2ccccc2c1)c1ccccc1O`: 52.8%; for `COc1cc(NC(=O)Cn2ncc(Cl)c(Cl)c2=O)c(C)cc1[N+](=O)[O-]`: 99.3%.
Consider `CC(C)C[C@@H](CN1CCCC1CN1C(=S)NC[C@@H]1Cc1ccc(O)cc1)N1C[C@H](Cc2ccc(O)cc2)N(CC2CCCCCC2)C1=S` (some centres not stated), for which the activity amounted to 52%.
Same read-out and setting: the same measure for `Cc1nn(-c2ccccc2)c(Cl)c1C(=O)N1CCN(c2ncnc3c2cnn3-c2ccccc2)CC1`: 59.6%; for `CCOc1ccccc1NC(=O)c1nc(S(=O)(=O)Cc2ccccc2)ncc1Cl`: 99.5%.
